Laboratory results from PubChem BioAssay AID1159580 (chemical genetic matrix, 2015).
Several values for one entry are separate records, joined by “and”; a condition that tells them apart may be missing. Identical values can stand only once. In all, about 5,500 compounds went through this assay and about 2,000 (36%) were called active. Inconclusive results (about 18%) are left out. Cut-off read from the data, not from the text of the source: active = normalized growth mostly below about 0.91 (no sharp cut-off); inconclusive = no clear call, values can overlap the other calls; inactive = mostly above about 0.92. The list shows a part of the results.

Experiment: chemical genetic growth profiling, strain panel (AID 1159580);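 note: tested at 20 µM; growth read once vehicle control cultures reached saturation at 30 °C; 1 = growth at the plate median or of vehicle wells; lower values mean less growth of the strain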
Conditions: S. cerevisiae deletion strains, growth OD

Measured: normalized growth

CN(C)N=Nc1nc[nH]c1C(N)=O
inactive: locus YAL013W, strain DEP1, active compounds read low 1.01 | locus YAL021C, strain ccr4, active compounds read low 0.968 | locus YAL026C, strain drs2, active compounds read low 1 | locus YAL030W, strain snc1, active compounds read low 0.976 | locus YBL061C, strain skt5, active compounds read low 0.976 | locus YBR009C, strain hhf1, active compounds read low 1.02 | locus YBR021W, strain FUR4, active compounds read low 1.02 | locus YBR023C, strain chs3, active compounds read low 0.982 | locus YBR171W, strain sec66, active compounds read low 0.969 | locus YBR229C, strain ROT2, active compounds read low 1.01 | locus YBR231C, strain swc5, active compounds read low 0.985 | locus YBR279W, strain paf1, active compounds read low 0.966 | locus YCL011C, strain gbp2, active compounds read low 0.953 | locus YCL016C, strain dcc1, active compounds read low 0.957 | locus YCL029C, strain bik1, active compounds read low 1 | locus YCL061C, strain MRC1, active compounds read low 0.992 | locus YCL069W, strain vba3, active compounds read low 0.984 | locus YCR088W, strain abp1, active compounds read low 0.968 | locus YDL005C, strain med2, active compounds read low 0.965 | locus YDL035C, strain GPR1, active compounds read low 1.02 | locus YDL040C, strain nat1, active compounds read low 0.979 | locus YDL074C, strain BRE1, active compounds read low 1.01 | locus YDL101C, strain DUN1, active compounds read low 1.01 | locus YDL134C, strain PPH21, active compounds read low 1.02 | locus YDL185W, strain tfp1, active compounds read low 0.997 | locus YDL192W, strain arf1, active compounds read low 0.996 | locus YDR001C, strain nth1, active compounds read low 0.975 | locus YDR069C, strain doa4, active compounds read low 0.976 | locus YDR101C, strain arx1, active compounds read low 1.01 | locus YDR137W, strain rgp1, active compounds read low 0.975 | locus YDR150W, strain NUM1, active compounds read low 1.01 | locus YDR159W, strain sac3, active compounds read low 1.02 | locus YDR162C, strain NBP2, active compounds read low 1.03 | locus YDR195W, strain ref2 1.01 | locus YDR297W, strain sur2, active compounds read low 0.966 | locus YDR318W, strain mcm21, active compounds read low 1 | locus YDR334W, strain swr1, active compounds read low 0.949 | locus YDR335W, strain msn5, active compounds read low 0.965 | locus YDR388W, active compounds read low 0.992 | locus YDR392W, strain spt3, active compounds read low 0.918 | locus YDR502C, strain sam2, active compounds read low 1.01 | locus YEL003W, strain gim4, active compounds read low 0.977 | locus YEL037C, strain rad23, active compounds read low 0.985 | locus YEL061C, strain CIN8 (second series), active compounds read low 0.98 | locus YEL061C, strain CIN8, active compounds read low 1.01 | locus YER015W, strain faa2, active compounds read low 0.981 | locus YER016W, strain bim1, active compounds read low 0.98 | locus YER110C, active compounds read low 0.995 | locus YER111C, strain swi4, active compounds read low 0.987 | locus YER155C, strain BEM2 (second series), active compounds read low 0.998 | locus YER155C, strain BEM2, active compounds read low 1 | locus YER167W, strain BCK2, active compounds read low 1.02 | locus YFR010W, strain ubp6, active compounds read low 0.987 | locus YGL078C, strain dbp3, active compounds read low 0.999 | locus YGL086W, strain mad1, active compounds read low 1.01 | locus YGL167C, strain pmr1, active compounds read low 0.981 | locus YGL173C, strain kem1, active compounds read low 0.961 | locus YGL227W, strain vid30, active compounds read low 0.979 | locus YGL240W, strain doc1, active compounds read low 0.951 | locus YGL248W, strain PDE1, active compounds read low 1.01 | locus YGL253W, strain hxk2, active compounds read low 0.953 | locus YGR078C, strain PAC10, active compounds read low 1 | locus YGR135W, strain pre9, active compounds read low 1 | locus YGR252W, strain gcn5, active compounds read low 1.05 | locus YHR013C, strain ard1, active compounds read low 0.965 | locus YHR027C, strain rpn1, active compounds read low 0.967 | locus YHR030C, strain SLT2, active compounds read low 1.01 | locus YHR079C, strain IRE1 (second series), active compounds read low 1 | locus YHR079C, strain IRE1, active compounds read low 1.02 | locus YHR094C, strain hxt1, active compounds read low 0.999 | locus YHR129C, strain ARP1, active compounds read low 1.01 | locus YHR142W, strain chs7, active compounds read low 0.926 | locus YHR200W, strain rpn10, active compounds read low 1.01 | locus YIL066C, strain RNR3, active compounds read low 1.01 | locus YIL073C, strain SPO22, active compounds read low 1.02 | locus YIL125W, strain kgd1, active compounds read low 0.995 | locus YIR030C, strain dcg1, active compounds read low 1.01 | locus YJL092W, strain hpr5, active compounds read low 0.984 | locus YJL095W, strain BCK1 (second series), active compounds read low 0.966 | locus YJL095W, strain BCK1, active compounds read low 1.01 and 1.03 | locus YJL115W, strain asf1, active compounds read low 0.968 | locus YJL129C, strain trk1, active compounds read low 0.958 | locus YJL134W, strain LCB3, active compounds read low 1 | locus YJL154C, strain vps35, active compounds read low 0.954 | locus YJL164C, strain tpk1, active compounds read low 0.989 | locus YJL166W, strain qcr8, active compounds read low 0.936 | locus YJL168C, strain set2, active compounds read low 1.01 | locus YJL187C, strain SWE1 (second series), active compounds read low 1.02 | locus YJL187C, strain SWE1, active compounds read low 0.993 | locus YJR043C, strain POL32, active compounds read low 1.03 | locus YJR066W, strain TOR1, active compounds read low 1 | locus YJR075W, strain HOC1, active compounds read low 1.01 | locus YKL009W, strain mrt4, active compounds read low 1 | locus YKL068W, active compounds read low 0.997 | locus YKL085W, strain MDH1 (second series), active compounds read low 0.999 | locus YKL085W, strain MDH1, active compounds read low 0.999 | locus YKL160W, strain elf1, active compounds read low 0.931 | locus YKR001C, strain vps1, active compounds read low 1 | locus YKR026C, strain gcn3, active compounds read low 0.975 | locus YKR091W, strain srl3, active compounds read low 0.97 | locus YLL001W, strain dnm1, active compounds read low 0.916 | locus YLL026W, active compounds read low 0.987 | locus YLL041C, strain sdh2, active compounds read low 0.987 | locus YLR027C, strain aat2, active compounds read low 0.991 | locus YLR039C, strain RIC1, active compounds read low 1.04 | locus YLR058C, strain SHM2, active compounds read low 1.02 | locus YLR102C, strain apc9, active compounds read low 0.999 | locus YLR113W, strain HOG1, active compounds read low 1.06 | locus YLR221C, strain rsa3, active compounds read low 0.956 | locus YLR258W, strain gsy2, active compounds read low 0.979 | locus YLR262C, strain YPT6 (second series), active compounds read low 0.97 | locus YLR262C, strain YPT6, active compounds read low 1.02 | locus YLR268W, strain sec22, active compounds read low 1.01 | locus YLR320W, strain mms22, active compounds read low 0.941 | locus YLR330W, strain CHS5, active compounds read low 1.01 | locus YLR342W, strain FKS1 (second series), active compounds read low 1.01 | locus YLR342W, strain FKS1, active compounds read low 0.974 | locus YLR357W, strain rsc2, active compounds read low 0.965 | locus YLR370C, strain arc18, active compounds read low 0.973 | locus YLR371W, strain rom2, active compounds read low 1 | locus YLR384C, strain iki3, active compounds read low 0.985 | locus YLR418C, strain cdc73, active compounds read low 1.03 | locus YML016C, strain PPZ1, active compounds read low 1.01 | locus YML032C, strain rad52, active compounds read low 0.993 | locus YML120C, strain ndi1, active compounds read low 0.925 | locus YML124C, strain tub3, active compounds read low 1 | locus YMR058W, strain fet3, active compounds read low 0.979 | locus YMR078C, strain ctf18, active compounds read low 0.999 | locus YMR125W, strain sto1, active compounds read low 0.935 | locus YMR129W, active compounds read low 0.992 | locus YMR205C, strain PFK2, active compounds read low 0.927 | locus YMR223W, strain ubp8, active compounds read low 0.988 | locus YMR231W, strain pep5, active compounds read low 0.993 | locus YMR263W, strain SAP30, active compounds read low 1.02 | locus YMR307W, strain GAS1, active compounds read low 1.07 | locus YNL067W, strain RPL9B, active compounds read low 1.01 | locus YNL071W, strain lat1, active compounds read low 0.986 | locus YNL153C, strain GIM3, active compounds read low 1 | locus YNL183C, strain NPR1, active compounds read low 0.986 | locus YNL209W, strain ssb2, active compounds read low 0.976 | locus YNL233W, strain BNI4, active compounds read low 1 | locus YNL248C, strain rpa49, active compounds read low 0.968 | locus YNL250W, strain rad50, active compounds read low 0.979 | locus YNL271C, strain bni1, active compounds read low 0.995 | locus YNL298W, strain CLA4, active compounds read low 0.999 | locus YNL307C, strain MCK1, active compounds read low 0.996 | locus YNL322C, strain KRE1 (second series), active compounds read low 0.974 | locus YNL322C, strain KRE1, active compounds read low 1.01 | locus YNR049C, strain mso1, active compounds read low 0.967 | locus YNR052C, strain pop2, active compounds read low 1 | locus YOL006C, strain TOP1, active compounds read low 1.06 | locus YOL012C, strain htz1 0.752 | locus YOL147C, strain pex11, active compounds read low 0.998 | locus YOR001W, strain rrp6, active compounds read low 1.01 | locus YOR061W, strain CKA2, active compounds read low 1.01 | locus YOR069W, strain VPS5, active compounds read low 1 | locus YOR070C, strain gyp1, active compounds read low 0.993 | locus YOR080W, strain dia2, active compounds read low 0.973 | locus YOR083W, strain WHI5, active compounds read low 0.936 | locus YOR106W, strain vam3, active compounds read low 0.932 | locus YOR136W, strain idh2, active compounds read low 1.01 | locus YOR144C, strain elg1, active compounds read low 1.01 | locus YOR184W, strain ser1, active compounds read low 1.01 | locus YOR231W, strain MKK1, active compounds read low 1.02 | locus YOR265W, strain rbl2, active compounds read low 0.977 | locus YOR270C, strain vph1, active compounds read low 0.988 | locus YOR290C, strain snf2, active compounds read low 0.943 | locus YOR316C, strain cot1, active compounds read low 0.997 | locus YPL051W, strain arl3, active compounds read low 0.973 | locus YPL055C, strain LGE1, active compounds read low 1.02 | locus YPL078C, strain atp4, active compounds read low 0.928 | locus YPL106C, strain sse1, active compounds read low 0.942 | locus YPL240C, strain hsp82, active compounds read low 1 | locus YPL241C, strain CIN2, active compounds read low 1.01 | locus YPL256C, strain CLN2, active compounds read low 1.04 | locus YPR119W, strain clb2, active compounds read low 0.995 | locus YPR141C, strain kar3, active compounds read low 0.987 | locus YPR163C, strain tif3, active compounds read low 1 | locus YPR167C, strain met16, active compounds read low 1 | strain wtn01, active compounds read low 0.995
